Values joined by “and” are separate entries in the source; they are usually repeats but may differ in a detail not shown here. Identical values can stand only once. Among all 5,500 compounds or so, about 2,000 (36%) were called active. About 18% were inconclusive and are not listed. Cut-off read from the data, not from the text of the source: active = normalized growth mostly below about 0.91 (no sharp cut-off); inconclusive = no clear call, values can overlap the other calls; inactive = mostly above about 0.92. Some of the results follow.
Test: chemical genetic growth profiling, strain panel (AID 1159580);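 note: tested at 20 µM; growth read once vehicle control cultures reached saturation at 30 °C; 1 = growth at the plate median or of vehicle wells; lower values mean less growth of the strain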
Conditions: S. cerevisiae deletion strains, growth OD

Measured: normalized growth

O=C(O)c1cc2ccccc2[nH]1
inactive: locus YAL013W, strain DEP1, hits give low values 1.01 | locus YAL021C, strain ccr4, hits give low values 0.969 | locus YAL026C, strain drs2, hits give low values 0.99 | locus YAL030W, strain snc1, hits give low values 1 | locus YBL061C, strain skt5, hits give low values 0.996 | locus YBR009C, strain hhf1, hits give low values 0.996 | locus YBR021W, strain FUR4, hits give low values 0.98 | locus YBR023C, strain chs3, hits give low values 0.994 | locus YBR171W, strain sec66, hits give low values 0.982 | locus YBR229C, strain ROT2, hits give low values 1 | locus YBR231C, strain swc5, hits give low values 0.994 | locus YBR279W, strain paf1, hits give low values 0.991 | locus YCL011C, strain gbp2, hits give low values 0.98 | locus YCL016C, strain dcc1, hits give low values 0.998 | locus YCL029C, strain bik1, hits give low values 1.01 | locus YCL061C, strain MRC1, hits give low values 0.973 | locus YCL069W, strain vba3, hits give low values 0.984 | locus YCR088W, strain abp1, hits give low values 0.98 | locus YDL005C, strain med2, hits give low values 0.982 | locus YDL035C, strain GPR1, hits give low values 1.01 | locus YDL040C, strain nat1, hits give low values 0.995 | locus YDL074C, strain BRE1, hits give low values 1.01 | locus YDL101C, strain DUN1, hits give low values 1.02 | locus YDL134C, strain PPH21, hits give low values 1.01 | locus YDL185W, strain tfp1, hits give low values 1.01 | locus YDL192W, strain arf1, hits give low values 1.02 | locus YDR001C, strain nth1, hits give low values 0.977 | locus YDR069C, strain doa4, hits give low values 1 | locus YDR101C, strain arx1, hits give low values 1.02 | locus YDR137W, strain rgp1, hits give low values 0.938 | locus YDR150W, strain NUM1, hits give low values 1.01 | locus YDR159W, strain sac3, hits give low values 0.982 | locus YDR162C, strain NBP2, hits give low values 1.04 | locus YDR195W, strain ref2 0.978 | locus YDR297W, strain sur2, hits give low values 0.981 | locus YDR318W, strain mcm21, hits give low values 1.01 | locus YDR334W, strain swr1, hits give low values 0.958 | locus YDR335W, strain msn5, hits give low values 0.987 | locus YDR388W, hits give low values 1.01 | locus YDR392W, strain spt3, hits give low values 0.947 | locus YDR502C, strain sam2, hits give low values 1.01 | locus YEL003W, strain gim4, hits give low values 0.978 | locus YEL037C, strain rad23, hits give low values 0.982 | locus YEL061C, strain CIN8 (second series), hits give low values 0.981 | locus YEL061C, strain CIN8, hits give low values 1 | locus YER015W, strain faa2, hits give low values 0.989 | locus YER016W, strain bim1, hits give low values 1 | locus YER110C, hits give low values 1.02 | locus YER111C, strain swi4, hits give low values 0.997 | locus YER155C, strain BEM2 (second series), hits give low values 1.01 | locus YER155C, strain BEM2, hits give low values 0.992 | locus YER167W, strain BCK2, hits give low values 1.01 | locus YFR010W, strain ubp6, hits give low values 0.968 | locus YGL078C, strain dbp3, hits give low values 0.995 | locus YGL086W, strain mad1, hits give low values 1.02 | locus YGL167C, strain pmr1, hits give low values 0.993 | locus YGL173C, strain kem1, hits give low values 0.975 | locus YGL227W, strain vid30, hits give low values 0.982 | locus YGL240W, strain doc1, hits give low values 1 | locus YGL248W, strain PDE1, hits give low values 1 | locus YGL253W, strain hxk2, hits give low values 0.987 | locus YGR078C, strain PAC10, hits give low values 0.99 | locus YGR135W, strain pre9, hits give low values 1.01 | locus YGR229C, strain SMI1, hits give low values 0.999 | locus YGR252W, strain gcn5, hits give low values 0.984 | locus YHR013C, strain ard1, hits give low values 1 | locus YHR027C, strain rpn1, hits give low values 1.02 | locus YHR030C, strain SLT2, hits give low values 1.01 and 1.03 | locus YHR079C, strain IRE1 (second series), hits give low values 1.01 | locus YHR079C, strain IRE1, hits give low values 1 | locus YHR094C, strain hxt1, hits give low values 1.02 | locus YHR129C, strain ARP1, hits give low values 1.01 | locus YHR142W, strain chs7, hits give low values 0.928 | locus YHR200W, strain rpn10, hits give low values 1.02 | locus YIL066C, strain RNR3, hits give low values 1.02 | locus YIL073C, strain SPO22, hits give low values 1.07 | locus YIL125W, strain kgd1, hits give low values 0.995 | locus YIR030C, strain dcg1, hits give low values 1.01 | locus YJL092W, strain hpr5, hits give low values 0.97 | locus YJL095W, strain BCK1 (second series), hits give low values 1 | locus YJL095W, strain BCK1, hits give low values 1.01 | locus YJL115W, strain asf1, hits give low values 0.975 | locus YJL129C, strain trk1, hits give low values 0.971 | locus YJL134W, strain LCB3, hits give low values 1.01 | locus YJL154C, strain vps35, hits give low values 0.966 | locus YJL164C, strain tpk1, hits give low values 1 | locus YJL166W, strain qcr8, hits give low values 1 | locus YJL168C, strain set2, hits give low values 1.02 | locus YJL187C, strain SWE1 (second series), hits give low values 1.01 | locus YJL187C, strain SWE1, hits give low values 0.988 | locus YJR043C, strain POL32, hits give low values 0.99 | locus YJR066W, strain TOR1, hits give low values 0.935

From PubChem BioAssay AID1159580 (chemical genetic matrix, 2015)
